N-glyco inh: N-linked glycosylation inhibition. D54 ERlucT glycosylation luciferase reporter, 24 h; percent of 100 nM tunicamycin response. reporter increase, % at 12.5 µM. hit rate 0.23% among 360,000;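 active means mean luciferase reporter signal, scaled so untreated is 0 and the glycosylation-blocking control 100, at or above a set limit in every replicate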;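 further: luciferase carries N-glycosylation sites so blocking glycosylation raises the light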
Casp6 inh: blocks human caspase-6 cleavage activity; P55212; purified caspase-6, Z-VEID-R110 cleavage fluorescence; inhibition, % at 12.5 µM; hit rate 0.53% among 350,000; AID 686996;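 active means mean inhibition across replicates at least about 35%, with every replicate also reaching that limit, limit read from the data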
Target sequence (P55212 24-179 limits assumed): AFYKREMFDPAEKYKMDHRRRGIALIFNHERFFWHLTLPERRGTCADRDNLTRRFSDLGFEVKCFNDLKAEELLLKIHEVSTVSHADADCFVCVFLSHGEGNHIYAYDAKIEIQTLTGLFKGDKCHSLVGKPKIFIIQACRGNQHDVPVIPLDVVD
Target sequence (P55212 194-293 limits assumed): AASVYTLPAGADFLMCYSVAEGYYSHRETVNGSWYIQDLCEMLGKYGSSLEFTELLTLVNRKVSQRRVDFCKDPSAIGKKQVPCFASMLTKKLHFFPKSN
NSD2 inh: NSD2 (human) methyltransferase inhibition | AID 743445 | inhibition, % at 12.5 µM | hit rate 0.54% among 310,000 | NSD2 peptide methylation, AlphaScreen, 120 min | O96028; in the data active means inhibition above about 50%
CDK5 inh: blocks human CDK5/p35 kinase activity. Q00535+Q15078. Recombinant CDK5/p35, ADP-Glo luminescence, 60 min. inhibition, % at 10 µM. hit rate 0.01% among 330,000. AID 488839;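 active means highest replicate inhibition of at least 50% and at least 75% of replicates reaching 50%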
SUMO Mot1 rescue: SUMOylation pathway inhibition by Mot1-301 growth rescue; S. cerevisiae Mot1-301 growth rescue, ATP luminescence, 38.5C; percent above DMSO median, 100 means doubled; growth rescue, % at 18.8 µM; hit rate 1% among 320,000; AID 2716;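 active means every valid replicate shows activation above 250% relative to neutral control wells; inactive means the rest, any valid replicate at or below 250%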
ALR inh: inhibitors of human sulfhydryl oxidase ALR | purified ALR, DTT oxidation, H2O2 HRP-luminol luminescence | hit rate 3.8% among 290,000 | inhibition, % (test concentration not listed) | P55789;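 active means mean replicate inhibition above about 79%, with every replicate also reaching it, limit read from the data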
Target sequence (P55789 whole entry, looked up): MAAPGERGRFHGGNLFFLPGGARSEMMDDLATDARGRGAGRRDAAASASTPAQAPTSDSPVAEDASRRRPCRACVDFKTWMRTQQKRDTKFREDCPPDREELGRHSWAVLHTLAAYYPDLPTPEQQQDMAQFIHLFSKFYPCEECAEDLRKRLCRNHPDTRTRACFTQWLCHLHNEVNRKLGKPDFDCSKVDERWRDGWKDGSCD
AlphaScreen art: AlphaScreen assay artifact in NSD2 counter-screen; shares compounds with NSD2 inh; AlphaScreen artifact counterscreen, preloaded methylated H4 peptide; AC35, µM (titrated, usually from 10 µM); hit rate 9.4% among 1,500; AID 1053174; call rule not given here
Each line names hits and unclear results; the compound was inactive in the other large screens (follow-up assays come after a bar, where shown). Only some compounds are listed: those with a hit (about 3.9% of all), similar ones and a draw of the others.

CC[n+]1c(/C=C/c2c[nH]c3ccccc23)ccc2cc(C)ccc21	NSD2 inh 108 (no result: N-glyco inh, SUMO Mot1 rescue, ALR inh) | AlphaScreen art inactive
O=C(C1CC1)N1CCc2cc(Br)cc(S(=O)(=O)N3CCCCCC3)c21	none (no result: Casp6 inh, NSD2 inh)
COc1ccc(C2SCCN2S(=O)(=O)c2ccccc2)cc1 (configuration not stated)	NSD2 inh 99 (no result: SUMO Mot1 rescue) | AlphaScreen art inactive
CNCCCOc1ccc2c(c1)CCC2	NSD2 inh 61 | AlphaScreen art inactive
CCOC(=O)c1c(NC(C)=O)sc2c(OCC(O)CN(CC)CC)c(Br)ccc12 (configuration not stated)	none
CC(=O)Nc1ccc(S(=O)(=O)NCCSCc2c(Cl)cccc2Cl)cc1	NSD2 inh 123 (no result: Casp6 inh) | AlphaScreen art inactive
Cc1ccc(Cn2c(SCC(=O)NCC3CCCO3)nc3c2c(=O)n(C)c(=O)n3C)cc1 (configuration not stated)	NSD2 inh 51 | AlphaScreen art inactive
COc1cccc(C#Cc2cnc3c(c2)C(=O)N([C@@H](C)CO)C[C@H](C)[C@H](CN(C)C)O3)c1	none (no result: N-glyco inh, NSD2 inh, CDK5 inh, SUMO Mot1 rescue, ALR inh)
NC(=S)NN=Cc1ccc(-c2ccc(S(=O)(=O)Nc3ncccn3)cc2)o1	Casp6 inh 38, NSD2 inh 145 (no result: SUMO Mot1 rescue, ALR inh) | AlphaScreen art inactive
C[n+]1cccc2cccc([O-])c21	Casp6 inh 52, NSD2 inh 103 (no result: SUMO Mot1 rescue, ALR inh) | AlphaScreen art inactive
CCCC(=O)N1CC2(CN(S(C)(=O)=O)C2)c2c([nH]c3cc(OC)ccc23)[C@@H]1CO	none (no result: N-glyco inh, NSD2 inh, CDK5 inh, SUMO Mot1 rescue, ALR inh)
Cc1occc1C(=O)N1CCCC(Nc2ccc(F)c(F)c2)C1 (configuration not stated)	none
C[C@H](CO)N1C[C@H](C)[C@@H](CN(C)Cc2ccc(C(F)(F)F)cc2)Oc2ccc(NC(=O)CCCCCC(=O)Nc3ccccc3N)cc2C1=O	none (no result: N-glyco inh, NSD2 inh, CDK5 inh, SUMO Mot1 rescue, ALR inh)
CC(=O)Nc1ccc(N(C(=O)CNC(=O)c2ccco2)C(C(=O)NCC2CCCO2)c2ccccc2)cc1 (configuration not stated)	NSD2 inh 51 | AlphaScreen art inactive
CCCCn1cnc2c(=S)nc(N)[nH]c21	NSD2 inh 57 | AlphaScreen art inactive
CC(=O)c1cccc(NC(=O)CC2CCCC2)c1	NSD2 inh 53 | AlphaScreen art inactive
CCN(CC)CCCNc1ccc2ncn3c4ccc(O)cc4c(=O)c1c23	N-glyco inh 81, NSD2 inh 64 (no result: SUMO Mot1 rescue, ALR inh) | AlphaScreen art inactive
CC=Cc1ccc2n(c1=O)C[C@H]1[C@H](CO)[C@@H](C(=O)NC3CCC3)[C@@H]2N1S(=O)(=O)c1cn(C)cn1 (mixture of isomers)	none (no result: N-glyco inh, NSD2 inh, CDK5 inh, SUMO Mot1 rescue, ALR inh)
O=C(N[C@H]1CC[C@H](CCNC(=O)C2CC2)O[C@@H]1CO)c1ccncc1	none (no result: N-glyco inh, NSD2 inh, CDK5 inh, SUMO Mot1 rescue, ALR inh)
Cc1ccc(S(=O)(=O)N2CCN(C(=O)C(F)(F)F)C2c2ccc(N(C)C)cc2)cc1 (configuration not stated)	NSD2 inh 122 | AlphaScreen art inactive
Cc1noc(C)c1NC(=O)Nc1ccc2c(c1)C(=O)N([C@@H](C)CO)C[C@@H](C)[C@H](CN(C)C(=O)Nc1ccc3c(c1)OCO3)OCCCC[C@H](C)O2	none (no result: N-glyco inh, NSD2 inh, CDK5 inh, SUMO Mot1 rescue, ALR inh)
CC(C)NC(=O)N1[C@H](CO)[C@@H]2c3ccccc3N(C(=O)C3CC3)C[C@@H]21	none (no result: N-glyco inh, NSD2 inh, CDK5 inh, SUMO Mot1 rescue, ALR inh)
COc1ccc(NC(=O)CN(C)S(=O)(=O)c2ccc(C)cc2)c([N+](=O)[O-])c1	NSD2 inh 67 | AlphaScreen art inactive
C=CCn1c(SCc2ccc3c(c2)OCO3)nc2scc(-c3ccco3)c2c1=O	NSD2 inh 117 (no result: Casp6 inh) | AlphaScreen art inactive
C/C=C/c1cnc2c(c1)C(=O)N([C@H](C)CO)C[C@H](C)[C@@H](CN(C)C(=O)Nc1ccc(OC)cc1)O2	none (no result: N-glyco inh, NSD2 inh, CDK5 inh, SUMO Mot1 rescue, ALR inh)
COc1ccc(-c2csc(Nc3ccc(S(=O)(=O)Nc4cc(C)on4)cc3)n2)cc1C	NSD2 inh 63, ALR inh 99 | AlphaScreen art inactive
O=C(CSc1nnc(CNC(=O)c2c(F)cccc2F)o1)NCCc1ccccc1	none
C=CCN(CC=C)C(=S)Nc1ccc2nsnc2c1	NSD2 inh 104 | AlphaScreen art inactive
COc1ccc(S(=O)(=O)Nc2cc(SCC(=O)O)c(O)c3ccccc23)cc1	Casp6 inh 93, NSD2 inh 121 | AlphaScreen art inactive
COc1ccc(S(=O)(=O)N(C)C[C@@H]2Oc3c(NC(=O)Nc4ccc(C(F)(F)F)cc4)cccc3C(=O)N([C@@H](C)CO)C[C@@H]2C)cc1	none (no result: N-glyco inh, NSD2 inh, CDK5 inh, SUMO Mot1 rescue, ALR inh)
C[C@H](CO)N1C[C@H](C)[C@@H](CN(C)C(=O)CCCN(C)C)OCCCC[C@H](C)Oc2ccc(NS(=O)(=O)c3ccc(F)cc3)cc2C1=O	none (no result: N-glyco inh, NSD2 inh, CDK5 inh, SUMO Mot1 rescue, ALR inh)

Assay outcomes deposited in PubChem BioAssay by Broad Institute.
